Among all 13,000 compounds or so, about 3,200 (25%) showed an effect of 50% or more. The list shows a part of the results.
What follows are compounds tested on P. falciparum stage V gametocytes. Settings: 48 h, 5 µM; inhibitor.
Design: BacTiter-Glo ATP luminescence viability of purified stage V gametocytes in 384-well plates, per cent inhibition versus DMSO

SMILES	% Inhibition
O=C(NCCC1CCN(CCc2c[nH]c3ccccc23)CC1)Nc1ccc(Cl)c(Cl)c1 [TCMDC-139151]	31.54%
O=C(Nc1cccc(-c2nn3ccccc3c2-c2ccnc(Nc3cccc(C(F)(F)F)c3)n2)c1)c1c(F)cccc1F [TCMDC-135527]	-78.64%
C=CCOc1ccccc1CNCC(O)c1cccc(C(F)(F)F)c1 (centres unmarked) [TCMDC-140394]	31.37%
CC(C)CNCc1cccc(-c2cccc(CN(C(=O)c3cccs3)C3CCN(Cc4ccccc4)CC3)c2)c1 [TCMDC-140565]	96.32%
O=C(NC1CCN(Cc2ccccc2)CC1)c1ccc(-c2nc3cc(Cl)c(Cl)cc3[nH]2)c(F)c1 [TCMDC-140083]	2.132%
Cc1cccc(C(=O)NC(NC(=S)Nc2cc(Cl)ccc2Cl)C(Cl)(Cl)Cl)c1 (centres unmarked) [TCMDC-124254]	-20.87%
CNCCNCc1cccc(-c2ccc(-c3nc4c(C)cccc4[nH]3)cc2)c1 [TCMDC-132831]	94.01%
Cc1ccccc1C1CCN(C2CCC(NC(=O)c3cncc(-c4ccccc4)c3)CC2)CC1 (centres unmarked) [TCMDC-134111]	-71.64%
CCNC(=O)Nc1ccc(-c2cnc(N)c(-c3nc4ccc(OC)cc4[nH]3)c2)cc1 [TCMDC-135321]	-14.13%
O=C(Nc1cc(Cl)cc(Cl)c1)Nc1ccnc2ccccc12 [TCMDC-139375]	74.86%
Cc1cccc2nc(-c3cccc(-c4cccc(CN5CCN(c6ccc(C#N)cn6)CC5)c4)c3)[nH]c12.O=C(O)C(F)(F)F [TCMDC-133118]	18.89%
COc1ccc(CNC(=O)c2cnc3c(O)cccc3c2Nc2cccc(NC(=O)c3ccc(Cl)c(Cl)c3)c2)cc1.O=C(O)C(F)(F)F [TCMDC-139607]	97.23%
O=C(O)CCSSc1cccc[n+]1[O-] [TCMDC-141973]	168.8%
NCC1CCCN1Cc1ccc(-c2cccc(-c3nc4ccc(F)cc4[nH]3)c2)cc1 (stereo not drawn) [TCMDC-132998]	102.5%
COCCNCc1cccc(-c2ccc3c(Nc4cc(O)c(Cl)cc4F)ccnc3c2)c1 [TCMDC-138429]	38.53%
O=C(Nc1ccc(F)cc1)NC1CCN(CCCCCNC(=O)C2CC2c2ccc(Cl)c(Cl)c2)CC1 (centres unmarked) [TCMDC-136249]	82.82%
COc1cc(CCNc2nc(NCc3cccc4ccccc34)nc(N3CCC(N)CC3)n2)ccc1O [TCMDC-133444]	-7.002%
Cc1cc(O)nc(NC(=N)NOCc2ccccc2)n1 [TCMDC-131683]	7.113%
O=C(Nc1ccc(Cl)cc1)Nc1cccc(-c2cc(CNCCc3ccccc3)oc2-c2ccncc2)c1 [TCMDC-135557]	-5.534%

SMILES	% Inhibition
CC(C)N1CCN(C(CN2CCN(CCCOc3ccc4ccccc4c3)CC2)c2ccc(F)cc2)CC1 (stereo not drawn) [TCMDC-135495]	83.07%
CS(=O)(=O)N(c1ccccc1)c1cc(C(=O)N[C@@H](Cc2ccccc2)[C@H](O)CNC2CC2)cc(N2CCCC2=O)c1 [TCMDC-138891]	19.46%
CCCC(C)N(Cc1ccc(C(C)(C)C)cc1)C(=O)c1cccc(C#N)c1 (centres unmarked) [TCMDC-139784]	-24.96%
COC(=O)c1cccc(CNCc2cccc(-c3ccc(-c4nc5cc(C(F)(F)F)ccc5[nH]4)cc3)c2)c1.O=C(O)C(F)(F)F [TCMDC-132955]	-38.35%
N#Cc1cncc(-c2nc3c(N4CCN(c5cnccn5)CC4)cccc3n2CCNCc2ccccc2)c1 [TCMDC-133413]	-21.4%
Cc1cc(C(F)(F)F)n2nc(C(=O)N(Cc3cncn3Cc3ccccc3F)CC3CC3)cc2n1 [TCMDC-132463]	-10.43%
Cc1ccc(C2CCN(CCCCNC(=O)c3ccc(NC(=O)c4ccc(Cl)cc4)cc3)CC2)c(C)c1 [TCMDC-138354]	9.967%
CN1CCC(C(=O)N(Cc2ccc(-c3ccc(CNCCc4ccccc4)cn3)cc2)Cc2cccc(F)c2)CC1 [TCMDC-141553]	18.34%
CC(=O)c1ccc2c(c1)CCN(CCC1CCC(NC(=O)c3cc4ccccc4[nH]3)CC1)CC2 (centres unmarked) [TCMDC-139776]	-25.73%
Cc1cc(C(=O)Nc2ccc3c(c2)CCN3C2CCN(Cc3ccc(F)cc3Cl)C2)no1 (centres unmarked) [TCMDC-135081]	2.936%
CN(Cc1cnc2nc(N)nc(N)c2n1)c1ccc(C(=O)N[C@H](CCC(=O)OC(C)(C)C)C(=O)N[C@@H](CCC(=O)OC(C)(C)C)C(=O)OC(C)(C)C)cc1 [TCMDC-137262]	-6.983%
CCc1ccccc1N=C1c2c(cccc2[N+](=O)[O-])C(=O)C1C(C)=O (centres unmarked) [TCMDC-125760]	-10.56%
CCC/C=C/c1c(CNCCCNc2cc(=O)c3ccccc3[nH]2)sc(CC)c1Br [TCMDC-140971]	58.98%
CC(=O)Nc1ccc(C2NC(=O)NC(c3ccccc3)=C2c2nc3ccccc3s2)cc1 (centres unmarked) [TCMDC-124535]	-96.89%
Ic1cc(Nc2ncnc3ccsc23)ccc1OCc1ccccc1 [TCMDC-131945]	7.84%
CCC(=O)OC(CCN(CC)CC)(c1ccccc1)c1ccccc1 [TCMDC-131415]	15.82%
COC(=O)c1cccc(CNCc2cccc(-c3ccc(-c4nc5cccc(C)c5[nH]4)cc3)c2)c1.O=C(O)C(F)(F)F [TCMDC-132952]	25.59%
O=C(C(=O)c1ccc(Nc2ccnc3cc(-c4ccccn4)ccc23)cc1)c1ccccc1 [TCMDC-138204]	-8.545%
O=C(Nc1ccc(-n2ccc(C(F)(F)F)n2)cc1)c1cccs1 [TCMDC-125785]	28.31%

Reference: publication PMC4552634, “A New Set of Chemical Starting Points with Plasmodium falciparum Transmission-Blocking Potential for Antimalarial Drug Discovery” (PLoS ONE, 2015)
